Test results as given in PubChem BioAssay AID1259313 (Sanford-Burnham Center for Chemical Genomics, 2017).
The campaign covered roughly 340,000 compounds. About 8,500 (2.5%) were called active.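 Rule for the calls: active = melting temperature shift of at least 10% of the positive control shift, at one fixed dose; inactive = the rest.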 The list comes from a sample in which actives are over-represented; it also holds similar structures and randomly drawn compounds.

These compounds were tested on Glutamate receptor ionotropic, NMDA 3A (GRIN3A) ligand-binding domain (assay: binders of NR3A ligand-binding domain, primary screen, biophysical, differential scanning fluorimetry, uHTS (AID 1259313)). Settings: NR3A LBD differential scanning fluorimetry, at 25 µM, active compounds read high, 0% = protein alone, 100% = glycine-bound protein.

Tm shift relative to glycine control, active:
Nc1cc(=O)nc(SCc2ccccc2)n1Cc1ccco1 10.8%
COc1ccc2nc(Nc3nc4ccc(NC(C)=O)cc4s3)sc2c1 25.2%
C=CCSc1nsc(NC(=O)Nc2cccc(C(C)=O)c2)n1 15.6%
CC1=NN(c2ccc(Cl)c(C(=O)O)c2)C(=O)/C1=C/c1ccc(-c2ccccc2[N+](=O)[O-])o1 31.1%
O=C(Nc1ccccc1)c1cc2ccccc2[nH]1 20.5%
CCCC1(C(=O)OCC)NC(c2ccc(N(C)C)cc2)C2C(=O)N(c3ccc4c(c3)OCCO4)C(=O)C21 (stereo not given) 17%
C/C(=N/Nc1ccc(Cl)cc1)c1cnnc(-c2ccccc2)n1 10.3%
Cc1ccc(CN2C(=O)N/C(=C/c3cc(C)n(-c4ccccn4)c3C)C2=O)cc1 57.7%

Tm shift relative to glycine control, inactive:
C/C(=N\NS(=O)(=O)c1ccc(Cl)cc1)c1ccc(NC(=O)c2ccco2)cc1 -5.45%
CSCCC(NS(=O)(=O)c1ccc(C)cc1)C(=O)N(C)CC(=O)Nc1ccccc1Br (stereo not given) 0.34%
O=C(O)c1cccc(NC(=O)c2cc(-c3cccc(Cl)c3)nc3ccccc23)c1 -12.1%
Cc1ccc(S(=O)(=O)N(C)c2ccc(OCC(=O)OCC(=O)N(CC#N)c3ccccc3)cc2)cc1 2.35%
COc1ccc(-c2ccc3nnc(SCC(=O)Nc4ccc(NC(C)=O)cc4)n3n2)cc1 -5.8%
O=C(O)CC/C(=C\c1cc2c(cc1Br)OCO2)c1nc2ccccc2s1 -1.28%
COc1ccc(NC(=S)N2CCc3cc(OC)c(OC)cc3C2)cc1 -0.36%
O=C(c1cccc(S(=O)(=O)N2CCCCCC2)c1)N1CCN(Cc2ccccc2)CC1 0.36%
COc1cc(OC)cc(C(=O)N[C@H](C(=O)Nc2nc3ccccc3[nH]2)C(C)C)c1 -1.04%
CC(C)OCCCNC(=O)C1CC(=O)N(C2CCCCCCC2)C1 (stereo not given) 2.24%
Clc1cc(-c2ccc(/C=N/n3cnnc3)o2)ccc1Br -26.7%
CC1Cc2ccccc2N1CC(=O)Nc1ccc(S(N)(=O)=O)cc1 (stereo not given) 6.2%
O=C(COC(=O)c1ccc(F)cc1)Nc1ccc2c(c1)OCO2 -2.46%
CCC(=O)c1cn(CCOc2ccccc2OC)c2ccccc12 2.85%
N#Cc1ccccc1NC(=O)c1cccc(COc2ccc(Cl)cc2Cl)c1 7.12%
CN1CCC(=NNC(=O)c2ccc(N(Cc3ccc(Cl)cc3)S(C)(=O)=O)cc2)CC1 -7.94%
NS(=O)(=O)c1ccc(CCNC(=O)CN2C(=O)c3ccccc3S2(=O)=O)cc1 3.53%
COC(=O)CNC(c1ccccc1Cl)c1cc(Br)ccc1NC(=O)CCN1CCOCC1 (stereo not given) -6.58%
C/C(N)=C(/C#N)C(=O)COC(=O)CNS(=O)(=O)c1ccc(C)cc1 -0.65%
Cc1cccc(NC(=O)Nc2ccc3c(c2)OCO3)n1 -1.41%
COc1cc2c(cc1OC)C(C(=O)Nc1cc(C)c(OC)c(C)c1)CC(=O)N2 (stereo not given) 0.68%
COc1cc2ccccc2cc1C(=O)Nc1ccccc1C 3.64%
CC1CCN(C2=NC(=O)/C(=C/c3ccc(O)cc3)S2)CC1 -0.54%
C=CCOc1ccc(/C=C2\SC(=S)N(CCC(=O)O)C2=O)cc1 1.33%
COC(=O)c1cc(Oc2ccc(S(=O)(=O)N3CCOCC3)cc2[N+](=O)[O-])cc(C(=O)OC)c1 0.08%
O=C(O)CCCC(=O)Nc1ccccc1-n1ccnc1 -2.48%
O=C(COc1nsnc1N1CCOCC1)Nc1ccccc1Cl 1.49%
Cc1cccc(CC(=O)N2CCN=C2SCc2ccc([N+](=O)[O-])cc2)c1 -0.64%
COc1ccc2[nH]c3c(C)c4cc[n+](C)cc4c(C)c3c2c1 -0.08%
CCn1c(O)c(N=NC(=O)c2cccc(S(=O)(=O)N3CCCCC3)c2)c2ccccc21 -34.1%
COc1ccccc1N1CCN(/N=C/c2ccc(O)cc2O)CC1 1.98%
COC(=O)C1(O)CC(C(C)C)=NN1C(=O)c1ccc(Cl)cc1 (stereo not given) -4.26%
CCSc1nsc(NC(=O)Nc2cccc(C(C)=O)c2)n1 0.77%
CCOC(=O)C1=C(CN2CCCCCC2)NC(=O)NC1c1cccc([N+](=O)[O-])c1 (stereo not given) 0.15%
O=c1ccn(Cc2ccccc2Cl)cc1 0.42%
CCOc1ccc2nc(NC(=O)CSc3nc4c(c(=O)n(C)c(=O)n4C)n3CC)sc2c1 1.39%
CCOc1cc2[nH]c(=S)n(CCN3CCCCC3C)c(=O)c2cc1OCC (stereo not given) 0.59%
